Consider 26 molecules from paper PMC9911399, “Two distinct binding modes provide the RNA-binding protein RbFox with extraordinary sequence specificity”.

Numbering of substitutions follows the chain as printed; changes in the protein carry UniProt numbers. Whole data set: some 16,000 sequences, median “ka relative to ugcaugu” near 0.096, cut for the highest 2% near 0.35. This is one part of a sample in which the highest values are shown more often than they occur.

T1: RBFOX1 RRM RbFoxmut (Fox-RRM*) (Homo sapiens, UniProt Q9NWB1 109-208, R118D;E147R;N151S;E152T)
T1 sequence: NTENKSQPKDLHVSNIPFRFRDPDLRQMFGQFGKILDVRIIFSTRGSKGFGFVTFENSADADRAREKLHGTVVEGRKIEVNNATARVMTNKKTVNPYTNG

B1: CUAUAAG (DNA:RNA)
RNA: GGGAGACCGGAAUUCAGAUUGUCCCUAUAAGUUAAAUCCCGUCGUAGCCACCA
DNA 1: CAATCTGAATTCCGGTCTCCC
DNA 2: TGGTGGCTACGACGGGATT
B2: GUCAGCC (DNA:RNA)
RNA: B1 RNA with C25G, A27C, U28A, A29G, A30C, G31C
DNA 1: CAATCTGAATTCCGGTCTCCC
DNA 2: TGGTGGCTACGACGGGATT
B3: GCACGGU (DNA:RNA)
RNA: B1 RNA with C25G, U26C, U28C, A29G, A30G, G31U
DNA 1: CAATCTGAATTCCGGTCTCCC
DNA 2: TGGTGGCTACGACGGGATT
B4: CUAAUAG (DNA:RNA)
RNA: B1 RNA with U28A, A29U
DNA 1: CAATCTGAATTCCGGTCTCCC
DNA 2: TGGTGGCTACGACGGGATT
B5: UCCGCGC (DNA:RNA)
RNA: GGGAGACCGGAAUUCAGAUUGUCCUCCGCGCUUAAAUCCCGUCGUAGCCACCA
DNA 1: CAATCTGAATTCCGGTCTCCC
DNA 2: TGGTGGCTACGACGGGATT
B6: UAGAAUG (DNA:RNA)
RNA: B1 RNA with C25U, U26A, A27G, U28A, A30U
DNA 1: CAATCTGAATTCCGGTCTCCC
DNA 2: TGGTGGCTACGACGGGATT
B7: UAGAAUC (DNA:RNA)
RNA: B5 RNA with C26A, C27G, G28A, C29A, G30U
DNA 1: CAATCTGAATTCCGGTCTCCC
DNA 2: TGGTGGCTACGACGGGATT
B8: UAGAUUG (DNA:RNA)
RNA: B1 RNA with C25U, U26A, A27G, U28A, A29U, A30U
DNA 1: CAATCTGAATTCCGGTCTCCC
DNA 2: TGGTGGCTACGACGGGATT
B9: CAGAAUG (DNA:RNA)
RNA: B1 RNA with U26A, A27G, U28A, A30U
DNA 1: CAATCTGAATTCCGGTCTCCC
DNA 2: TGGTGGCTACGACGGGATT
B10: CCCAGAA (DNA:RNA)
RNA: B1 RNA with U26C, A27C, U28A, A29G, G31A
DNA 1: CAATCTGAATTCCGGTCTCCC
DNA 2: TGGTGGCTACGACGGGATT
B11: CAGAUUG (DNA:RNA)
RNA: B1 RNA with U26A, A27G, U28A, A29U, A30U
DNA 1: CAATCTGAATTCCGGTCTCCC
DNA 2: TGGTGGCTACGACGGGATT
B12: GAGCACA (DNA:RNA)
RNA: B1 RNA with C25G, U26A, A27G, U28C, A30C, G31A
DNA 1: CAATCTGAATTCCGGTCTCCC
DNA 2: TGGTGGCTACGACGGGATT
B13: UGGCUAC (DNA:RNA)
RNA: B5 RNA with C26G, C27G, G28C, C29U, G30A
DNA 1: CAATCTGAATTCCGGTCTCCC
DNA 2: TGGTGGCTACGACGGGATT
B14: UGGCCCU (DNA:RNA)
RNA: B5 RNA with C26G, C27G, G28C, G30C, C31U
DNA 1: CAATCTGAATTCCGGTCTCCC
DNA 2: TGGTGGCTACGACGGGATT
B15: AGUCGUC (DNA:RNA)
RNA: B5 RNA with U25A, C26G, C27U, G28C, C29G, G30U
DNA 1: CAATCTGAATTCCGGTCTCCC
DNA 2: TGGTGGCTACGACGGGATT
B16: GGUCUUG (DNA:RNA)
RNA: B1 RNA with C25G, U26G, A27U, U28C, A29U, A30U
DNA 1: CAATCTGAATTCCGGTCTCCC
DNA 2: TGGTGGCTACGACGGGATT
B17: ACCAGUC (DNA:RNA)
RNA: B5 RNA with U25A, G28A, C29G, G30U
DNA 1: CAATCTGAATTCCGGTCTCCC
DNA 2: TGGTGGCTACGACGGGATT
B18: CGUCUUG (DNA:RNA)
RNA: B1 RNA with U26G, A27U, U28C, A29U, A30U
DNA 1: CAATCTGAATTCCGGTCTCCC
DNA 2: TGGTGGCTACGACGGGATT
B19: GUCGGUC (DNA:RNA)
RNA: B5 RNA with U25G, C26U, C29G, G30U
DNA 1: CAATCTGAATTCCGGTCTCCC
DNA 2: TGGTGGCTACGACGGGATT
B20: GUUGGUC (DNA:RNA)
RNA: B5 RNA with U25G, C26U, C27U, C29G, G30U
DNA 1: CAATCTGAATTCCGGTCTCCC
DNA 2: TGGTGGCTACGACGGGATT
B21: CACCGUC (DNA:RNA)
RNA: B5 RNA with U25C, C26A, G28C, C29G, G30U
DNA 1: CAATCTGAATTCCGGTCTCCC
DNA 2: TGGTGGCTACGACGGGATT
B22: CGUCGUC (DNA:RNA)
RNA: B1 RNA with U26G, A27U, U28C, A29G, A30U, G31C
DNA 1: CAATCTGAATTCCGGTCTCCC
DNA 2: TGGTGGCTACGACGGGATT
B23: GUCUUGG (DNA:RNA)
RNA: B1 RNA with C25G, A27C, A29U, A30G
DNA 1: CAATCTGAATTCCGGTCTCCC
DNA 2: TGGTGGCTACGACGGGATT
B24: AGUCUUG (DNA:RNA)
RNA: B1 RNA with C25A, U26G, A27U, U28C, A29U, A30U
DNA 1: CAATCTGAATTCCGGTCTCCC
DNA 2: TGGTGGCTACGACGGGATT
B25: GGAUUGG (DNA:RNA)
RNA: B1 RNA with C25G, U26G, A29U, A30G
DNA 1: CAATCTGAATTCCGGTCTCCC
DNA 2: TGGTGGCTACGACGGGATT
B26: GGUCGUC (DNA:RNA)
RNA: B5 RNA with U25G, C26G, C27U, G28C, C29G, G30U
DNA 1: CAATCTGAATTCCGGTCTCCC
DNA 2: TGGTGGCTACGACGGGATT

The assay addresses T1, RBFOX1 RRM RbFoxmut (Fox-RRM*). Nature of the assay: EMSA; HiTS-Eq, 1 nM pool, 10 min; buffer printed only for the single-RNA assays: 10 mM Tris pH 7.5, 150 mM NaCl, 3.4 mM EDTA, 0.001% NP-40, 30 C. The following applies: tags: His6 N-terminal (pET28a); label: 5' 32P. Put shortly: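 Purified wild-type or mutant RbFox RRM at increasing concentrations was equilibrated with 1 nM of 5′-radiolabelled RNA carrying 7 randomized nucleotides for 10 min in 50 µL. Unbound RNA was separated by 8% native PAGE and sequenced. Relative association constants came from read-count changes of each RNA species compared with the control reaction, normalised to the cognate motif.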
B1: the binding signal was 0.0991 KA relative to UGCAUGU.

Turning to B2, the binding signal is 0.0902 KA relative to UGCAUGU. As for B3, the binding signal is 0.289 KA relative to UGCAUGU.

In the case of B4, the binding signal was 0.0844 KA relative to UGCAUGU. In the case of B5 it was 0.0955 KA relative to UGCAUGU. In the case of B6 it was 0.953 KA relative to UGCAUGU. In the case of B7 it was 0.125 KA relative to UGCAUGU; in that of B8, 0.194 KA relative to UGCAUGU; in that of B9, 1.17 KA relative to UGCAUGU. With B10, the binding signal was 0.0718 KA relative to UGCAUGU. In the case of B11 it was 0.225 KA relative to UGCAUGU; in that of B12, 0.0821 KA relative to UGCAUGU; in that of B13, 0.0987 KA relative to UGCAUGU.

For B14, the binding signal is 0.0838 KA relative to UGCAUGU.

For the molecule B15, the binding signal was 0.117 KA relative to UGCAUGU.

With B16, the binding signal was 0.368 KA relative to UGCAUGU. In the case of B17 it was 0.063 KA relative to UGCAUGU; in that of B18, 0.615 KA relative to UGCAUGU.

With B19, the binding signal is 0.171 KA relative to UGCAUGU. Turning to B20, the binding signal was 0.164 KA relative to UGCAUGU. For the molecule B21, the binding signal is 0.0639 KA relative to UGCAUGU. On to B22, for which the binding signal is 0.186 KA relative to UGCAUGU. In the case of B23 it was 0.403 KA relative to UGCAUGU; in that of B24, 0.459 KA relative to UGCAUGU; in that of B25, 0.219 KA relative to UGCAUGU. As for B26, the binding signal was 0.159 KA relative to UGCAUGU.
